The list is not random: actives were taken first. Their share in the collection is about 2.4%.
Pol kappa inh – blocks human DNA polymerase kappa activity; Q9UBT6; purified Pol kappa, fluorescent DNA synthesis assay, 10 min; Potency, µM (series often up to 107 µM), hits mostly inhibitors; 400,000 compounds, 0.53% hits
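Kinetic fluorescence screen: compound preincubated 15 min RT with 10 nM enzyme; 50 nM substrate (final) initiates; reads at 0/10 min.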
POLB inh – DNA polymerase beta (human) inhibition; AID 485314; P06746; 340,000 compounds, 1.3% hits; Potency, µM (titrated, usually from 114 µM), usual class: inhibitors; Pol beta primer extension/strand displacement, fluorescence kinetic
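Homogeneous kinetic assay of primer extension and strand displacement by 10 nM Pol beta, preincubated 15 min at room temperature with compound before 50 nM substrate (final) was added. Read at 0 and 10 min; four-parameter Hill fit.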
WRN helicase inh-1 – inhibitors of human WRN helicase; Q14191; WRN helicase unwinding, fluorescent forked duplex, kinetic; Potency, µM (doses to about 114 µM), actives largely listed as inhibitors; 360,000 compounds, 0.46% hits; further: nearly all actives have a fitted effect of over 55% in size
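Kinetic fluorescence helicase assay: unwinding of a quenched forked DNA duplex (100 nM final) with 2 mM ATP final raises red fluorescence (525/598 nm). Compounds sat 15 min at room temperature with 20 nM WRN beforehand.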
POLI inh – blocks human DNA polymerase iota activity; Pol iota fluorescent replication assay, 10 min; 390,000 compounds, 1% hits; Potency, µM (highest dose often 115 µM), usual class: inhibitors; Q9UNA4; AID 588590
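Fluorescent replication assay read twice, at 0 min and 10 min after adding 50 nM (final) substrate. Enzyme (10 nM) and compounds were first incubated 15 min at room temperature; enzyme-free buffer wells were negative controls.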
POLH inh – DNA polymerase eta (human) inhibition; Q9Y253; recombinant Pol eta, fluorescent DNA replication assay; Potency, µM (titrated, usually from 114 µM), most hits filed as inhibitors; 390,000 compounds, 1.2% hits
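Pol eta at 10 nM preincubated with compounds 15 min at room temperature; reaction started with fluorescent substrate (50 nM final) and read kinetically at 0 and 10 min.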
FEN1 inh-1 – inhibitors of human flap endonuclease 1. Recombinant FEN1 flap cleavage, fluorescence, 15 min. Potency, µM (top dose mostly 114 µM), actives largely listed as inhibitors. AID 588795. P39748. 390,000 compounds, 0.35% hits; further: nearly all actives have a fitted effect of over 65% in size
Target sequence (P39748 whole entry, looked up): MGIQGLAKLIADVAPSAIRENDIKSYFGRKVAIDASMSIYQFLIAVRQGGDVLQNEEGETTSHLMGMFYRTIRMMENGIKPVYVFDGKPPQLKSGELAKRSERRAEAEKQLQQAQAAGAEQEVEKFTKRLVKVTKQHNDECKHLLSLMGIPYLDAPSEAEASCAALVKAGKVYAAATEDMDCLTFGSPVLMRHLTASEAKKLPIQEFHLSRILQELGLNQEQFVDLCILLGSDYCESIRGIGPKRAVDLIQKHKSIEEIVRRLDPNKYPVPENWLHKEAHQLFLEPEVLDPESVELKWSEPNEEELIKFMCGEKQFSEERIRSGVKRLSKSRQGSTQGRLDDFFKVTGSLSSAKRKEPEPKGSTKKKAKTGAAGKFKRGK
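Concentration–response screening of FEN1 (10 nM): 15 min compound preincubation at room temperature, reaction started with 50 nM substrate and read at 0 and 15 min. Corrected, normalized data were fitted by a four-parameter Hill equation.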
FEN1 inh-2 – FEN1 inhibition, cherry-pick retest. 880 compounds, 79% hits. FEN1 flap cleavage, TAMRA/BHQ2 fluorogenic DNA substrate. Potency, µM, actives largely listed as inhibitors. shares compounds with FEN1 inh-1; further: nearly all actives have a fitted effect of over 60% in size
WRN helicase inh-2 – confirmation of human WRN helicase inhibitors | shares compounds with WRN helicase inh-1 | Potency, µM (titrated, usually from 57.1 µM), actives largely listed as inhibitors | 610 compounds, 63% hits | AID 720497 | WRN helicase DNA unwinding, fluorescence kinetic; further: nearly all actives have a fitted effect of over 65% in size
TO displacement – DNA binding via thiazole orange displacement. shares compounds with WRN helicase inh-1. thiazole orange DNA binding displacement, fluorescence. Potency, µM (series often up to 57.1 µM), hits mostly inhibitors. 610 compounds, 10% hits;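 further: drop in dye fluorescence marks compound binding to DNA; nearly all actives have a fitted effect of over 60% in size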
BLM helicase inh – BLM helicase inhibition, WRN selectivity check; shares compounds with WRN helicase inh-1; Recombinant BLM helicase DNA unwinding, red fluorescence; Potency, µM (highest dose often 57.1 µM), actives largely listed as inhibitors; 610 compounds, 60% hits; further: nearly all actives have a fitted effect of over 60% in size
A number is an active result; . = inactive; ? = inconclusive; / = no result given; ! = a repeat was not active; [ ] = another dose, or the depositor's remark. The call rests on the fitted dose curve; in most records, active means well fitted curve in the direction sought with a large enough effect; inconclusive means small, poorly fitted or top-dose-only effect, or another doubt; inactive means no such curve, though single readings can be large; an effect the other way counts as inactive or inconclusive.

SMILES	Pol kappa inh	POLB inh	WRN helicase inh-1	POLI inh	POLH inh	FEN1 inh-1	WRN helicase inh-2	TO displacement	BLM helicase inh	others
Cc1cccc(C)c1NC(=O)COC(=O)c1ccccc1[N+](=O)[O-]	.	.	.	.	.	.	/	/	/
CN(C)CCNc1ccc(CO)c2sc3ccc(O)cc3c(=O)c12	?	/	?	79.4µM	?	22.4µM	24.1µM	21.5µM	?	FEN1 inh-2=16.9
COc1cc(/C=C2/C(=O)NN(c3cccc(C)c3)C2=O)ccc1OC(=O)c1ccco1	.	.	44.7µM	?	28.2µM	.	?	.	?
CCCN1C(=O)/C(=C/C=C2\N(CC)c3ccccc3C2(C)C)SC1=S	.	.	18.9µM	.	56.2µM	?	21.5µM	.	21.5µM
CN(C)c1ccc(CN(C(=O)/C=C/c2ccco2)C2CCS(=O)(=O)C2)cc1 (stereo not drawn)	.	.	.	.	.	.	/	/	/
COCCNC(=O)COc1ccc(OCCNC[C@H](O)COc2ccccc2)cc1	.[19.4 µM]	/	/	/	/	/	/	/	/
CC(C)[C@H](/C=C/C[Si](C)(C)C)[C@H](C)C(O)/C=C/CCCOC(=O)C(C)(C)C (stereo partly drawn)	.	/	/	.	/	.	/	/	/
COc1cc2cc(-c3ccc(O)cc3O)nc(C)c2cc1OC	.	?	.[11.6 µM]	?	?	?	/	/	/	FEN1 inh-2=?
Cn1c(-c2nc(-c3ccccc3)cs2)nc2ccccc21	.[19.4 µM]	/	/	/	/	/	/	/	/
Cc1ccc(CN(C)C(=O)CCc2nc3sc4c(c3c(=O)[nH]2)CCCC4)o1	.	25.1µM	?	17.8µM	22.4µM	.	?	.	?
CC[n+]1c(/C=C/C=C/N(C(C)=O)c2ccccc2)sc2cc(OC)ccc21	35.5µM	15.8µM	?	?	?	50.1µM	24.1µM	.	21.5µM	FEN1 inh-2=42.6
CSc1cccc(NC(=O)c2ccc3c(c2)c(C)c(C)n3Cc2ccc(F)cc2)c1	.	.	/	.	.	.	/	/	/
CN1/C(=C\C(=O)COC(=O)c2ccco2)C(C)(C)c2ccccc21	.	.	.	.	.	.	/	/	/
Cc1nn(CC(=O)NCCCc2ccccc2)c(=O)c2cccn12	.	.	.	.	.	.	/	/	/
O=C(C[N+]1(CCO)CCOCC1)c1ccc2ccccc2c1	.	/	/	.	/	.	/	/	/
NCCCC(N)CC(=O)NCC1NC(=O)C(CO)NC(=O)C(N)CNC(=O)C(C2CCN=C(N)N2)NC(=O)/C(=C/NC(N)=O)NC1=O (stereo not drawn)	.[19.4 µM]	/	/	/	/	/	/	/	/
COc1cc(/C=C2\SC(=S)N(NC(=O)c3ccncc3)C2=O)ccc1O	.	.	50µM	22µM	?	?	/	/	/	FEN1 inh-2=76
CN(C)c1ccc(/C=C/c2ccc3ccccc3[n+]2C)cc1	50.1µM	17.8µM	39.8µM	39.8µM!	?	39.8µM	24.1µM	27.1µM	27.1µM
O=[N+]([O-])c1c(NCCCO)cc(Sc2nc3ccccc3s2)c2nonc12	?	.	18.9µM	?	.	39.8µM	?	.	?
CCCN1C(=O)c2ccccc2NC1c1ccc(OC)c(COc2ccc([N+](=O)[O-])cc2)c1 (stereo not drawn)	.	/	/	.	/	.	/	/	/
CC(C)C[C@H](NC(=O)[C@H](CO)NC(=O)[C@@H]1CCCN1C(=O)[C@H](Cc1ccc(O)cc1)NC(=O)[C@H](CC(C)C)NC(=O)[C@H](CC(C)C)NC(=O)[C@@H]1CCCN1C(=O)[C@@H](NC(=O)[C@H](CO)NC(=O)[C@H](CO)NC(=O)[C@H](CO)NC(=O)[C@H](CO)NC(=O)[C@@H]1CCCN1C(=O)[C@@H](NC(=O)[C@@H](N)CO)C(C)C)[C@@H](C)O)C(=O)N[C@@H](C)C(=O)N[C@@H](CC(C)C)C(=O)N1CCC[C@H]1C(=O)N[C@@H](C)C(=O)N1CCC[C@H]1C(=O)O	.	/	/	/	/	/	/	/	/
COc1ccc2cc3cc(C(=O)NCc4cccs4)oc3nc2c1	.	22.4µM	39.8µM	?	?	?	24.1µM	.	15.2µM
COc1cc2nc(N3CCOCC3)nc(NC3CC3)c2cc1OC	.	/	/	.	/	.	/	/	/
COc1ccc(OC)c(NC(=O)CCn2c(=S)[nH]c3ccccc3c2=O)c1	.	.	.	.	.	.	/	/	/
COc1cc(/C=C2\SC(=S)N(NC(=O)c3ccc(O)c(OC)c3)C2=O)ccc1O	.	?	39.8µM	22.4µM	?	?	19.2µM	.	19.2µM	FEN1 inh-2=42.6
SMILES	Pol kappa inh	POLB inh	WRN helicase inh-1	POLI inh	POLH inh	FEN1 inh-1	WRN helicase inh-2	TO displacement	BLM helicase inh	others
O=C1c2ccccc2NC(c2ccccc2O)N1Cc1ccco1 (stereo not drawn)	.	/	/	.	/	.	/	/	/
CC(Oc1ccccc1Cl)C(=O)Nc1ccc(S(=O)(=O)N2CCN(C)CC2)cc1 (stereo not drawn)	.	/	31.6µM	?	.	?	.	.	.
COc1ccc(CCNC(=O)c2cnn3c2NC(=C2CC2)C=C3C(F)F)cc1OC	.	/	/	.	/	.	/	/	/
COc1ccc(NC(=O)c2cc3c(-c4ccc(OC)c(OC)c4)nn(C)c3s2)cc1OC	?	28.2µM	11.9µM	?	?	11.2µM	13.6µM	.	13.6µM	FEN1 inh-2=10.7
CN(C)CCCNc1cc(N2CCN(C3CCCCC3)CC2)c2noc3c2c1C(=O)c1ccccc1-3	.	.	/	.	?	11.2µM	24.1µM	.	42.9µM	FEN1 inh-2=30.1
Nc1ccc2nc(-c3cccc(-c4nc5ccc(N)cc5[nH]4)c3)[nH]c2c1	35.5µM	?	39.8µM	?	?	?	?	17.1µM	?	FEN1 inh-2=37.9
Cc1nc([N+](=O)[O-])cn1CC(=O)c1ccc2c(c1)OCCCO2	.	/	/	.	/	.	/	/	/
Cc1ccc(NC2c3ncccc3C(=O)N2c2ccccc2C)cc1C (stereo not drawn)	.	.	44.7µM	56.2µM	.	.	.	.	.
COc1ccccc1CNC(=O)COC(=O)c1cnccn1	.	.	.	?	.	.	/	/	/
O=[N+]([O-])c1ccc(N/N=C/C=C/c2ccco2)cc1	.	/	.	.	.	.	/	/	/
CCCC[C@]12Cc3cc(C#N)ccc3C(O1)c1c(c3ccccc3oc1=O)O2	/	.[22.9 µM]	/	/	/	/	/	/	/
CN1CCN(c2ncnc3ccc(-c4cccc(NS(C)(=O)=O)c4)cc23)CC1	.	/	/	/	/	/	/	/	/
CCN(CC)Cc1cc(Nc2c3ccccc3nc3c4ccccc4n(C)c23)cc(CN(CC)CC)c1O	?	/	?	?	?	28.2µM	17.1µM	38.3µM	.	FEN1 inh-2=19
CCOc1cc(N2CCOCC2)c(OCC)cc1NC(=O)COC(=O)c1ccc([N+](=O)[O-])o1	.	/	.[11.6 µM]	.	?	28µM	/	/	/	FEN1 inh-2=8.5
CCn1c(C)c(C2=CCN(S(=O)(=O)c3ccc(C)cc3)CC2)c2ccccc21	.	.	?	?	.	.	?	.	?
CC(C)CN(C[C@@H](OP(=O)(O)O)[C@H](Cc1ccccc1)NC(=O)O[C@@H]1CCOC1)S(=O)(=O)c1ccc(N)cc1	.[19.4 µM]	/	/	/	/	/	/	/	/
